Experimental findings from PubChem BioAssay AID624352 (Sanford-Burnham Center for Chemical Genomics, 2012) are described below.

Screen size: about 360,000 compounds; about 2,600 (0.72%) were called active.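 How the source made its calls: active means inhibition of the luminescence signal of 40% or more relative to plate controls, in a single-dose primary screen at 18.75 µM; inactive means the rest.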 The full list was thinned out, with actives kept by preference.

This assay can be described thus: HIF-2a reporter inhibitors, primary screen, luminescence, 786-0 RCC cells (AID 624352). The note with it: 786-0 RCC cells HIF-2a reporter, luciferase luminescence, overnight; at 18.8 µM; active compounds read high.
The term inhibition denotes the drop in the measured response relative to a control, in per cent. With `COCCN(C(=O)CCC(=O)Nc1nccs1)C(C(=O)NC(C)(C)C)c1ccc(Cl)cc1` (stereo not drawn), the inhibition is 5.58% (inactive).

In the case of `C[C@@H]1CN([C@H](C)CO)C(=O)CCCn2nncc2CO[C@@H]1CN(C)S(=O)(=O)c1cccc(C#N)c1`, the inhibition is 13.2% (inactive).

Regarding `O=C(COC(=O)CN1C(=O)C2CCCCC2C1=O)Nc1ccc(F)c(F)c1F` (stereo not drawn), the inhibition was 15.9% (inactive).

Consider `COc1ccccc1CCNC(=O)C1CCN(C(=O)/C=C/c2ccccc2)CC1`, for which the inhibition is -5.61% (inactive).

For the molecule `NC(N)=Nc1nc2ccc(Br)cc2c(=O)[nH]1`, the inhibition is -20.2% (inactive).

In the case of `CCn1cc(CNC(=O)c2cc([N+](=O)[O-])c(C)c([N+](=O)[O-])c2)cn1`, the inhibition is 8.39% (inactive).

`C[C@@H]1NC(=O)c2cc([N+](=O)[O-])cc(F)c2NCCC[C@@H](C(N)=O)NC(=O)[C@H](CC(N)=O)NC1=O`: the inhibition was 9.38% (inactive).

`COCCN(C(=O)CCC(=O)Nc1ccccn1)C(C(=O)NCCC(C)C)c1ccc(OC)cc1` (stereo not drawn): the inhibition is 12.7% (inactive).

For the molecule `O=C(c1ccc2ccccc2n1)N1CCN(c2ccccc2Cl)CC1`, the inhibition was -107% (inactive).

In the case of `C[C@H](CO)N1C[C@H](C)[C@@H](CN(C)C(=O)c2cccc(F)c2)Oc2cc(-c3cncnc3)ccc2S1(=O)=O`, the inhibition was 9.48% (inactive).

For the molecule `CC(C)C(C(=O)NC1CCCCC1)N(CC1CCCO1)C(=O)CNS(=O)(=O)c1ccc(F)cc1` (stereo not drawn), the inhibition is 12.1% (inactive).

`CN(C)CCn1c2c(c(SCC(=O)NCc3ccccc3)nc1=O)CCC2`: the inhibition was 11.3% (inactive).

With `Cc1cccc(NS(=O)(=O)c2ccc(C)c(C(=O)NCc3cccnc3)c2)c1`, the inhibition is 9.9% (inactive).

In the case of `Cc1ccc(C(=O)N2CC(=O)Nc3ccccc32)o1`, the inhibition was 14.2% (inactive).

Turning to `CCOc1ccc(S(=O)(=O)N2CCC(C(=O)NCc3ccccn3)CC2)cc1Cl`, the inhibition is 19.5% (inactive).

For `O=C(OC12CC3CC(CC(C3)C1)C2)c1ccc(NCc2cc(O)ccc2O)cc1`, the inhibition was 88.1% (active).

Take `C=CCn1c(SCCOc2ccc(OC)cc2)nnc1C(NC(=O)c1ccc(OC)cc1)C(C)C` (stereo not drawn): the inhibition was 26.4% (inactive).

Regarding `Clc1ccc2nc(-c3ccccc3)nc(C(Cl)Cl)c2c1`, the inhibition is 57.1% (active).

For `O=C(Nc1ccc2c(c1)OCCO2)C1CCCC1`, the inhibition is 41.3% (active).

For the molecule `O=C(COc1nsnc1N1CCOCC1)Nc1ccccc1Cl`, the inhibition was -40.8% (inactive).

Regarding `COc1cc(C2C(C(=O)c3sc(C)nc3C)=C(O)C(=O)N2CCN(C)C)cc(OC)c1OC` (stereo not drawn), the inhibition is 17.5% (inactive).

Regarding `Cc1[nH]c(=O)c(C(=O)/C=C/c2ccccc2)c2c1CCCC2`, the inhibition is 72.5% (active).

Consider `Cc1cccc(N2Cc3ccccc3C2=NC(=O)c2ccc(Cl)nc2)c1`, for which the inhibition was -92.3% (inactive).

Turning to `CCOC(=O)c1c(C)[nH]c2c1-c1ccccc1C(=O)C2=O`, the inhibition is 96.1% (active).

With `CCc1ccc(-n2c(=S)sc3c(=O)n(-c4ccccc4OC)c(=S)[nH]c32)cc1`, the inhibition was 8.96% (inactive).

In the case of `Cc1cc(NS(=O)(=O)c2ccc(NC(=S)NC(=O)c3ccc(F)cc3Cl)cc2)no1`, the inhibition is 21.4% (inactive).

For `CC(C)COc1ccc(C(=O)NNC(=O)CCC(=O)c2cccs2)cc1`, the inhibition is -5.7% (inactive).

As to `O=C(O)CCn1c(O)c(C=C2N=c3ccccc3=N2)sc1=S`, the inhibition was 48.3% (active).

Consider `CCc1ccc(CNC(=O)C2CC(=O)N(CCc3ccc(C)cc3)C2)cc1` (stereo not drawn), for which the inhibition is -8.53% (inactive).

Regarding `COc1cc(C(=O)NCc2nnc(SCC(=O)c3ccc(Cl)cc3)o2)cc(OC)c1OC`, the inhibition is 5.32% (inactive).

Regarding `CC(=O)c1cccc(-c2cnc3c(NC=O)cc(-c4ccc(N(C)C)cc4)cn23)c1`, the inhibition was -15.5% (inactive).

For `COC(=O)c1ccc(COC(=O)c2cnccn2)cc1`, the inhibition was 9.27% (inactive).

In the case of `CC(=O)Nc1ccc(/C(C)=N/NC(=O)CN(c2ccccc2Br)S(C)(=O)=O)cc1`, the inhibition is 1.74% (inactive).

For the molecule `Cc1cccc(NC(=O)C2CCCN(C(=O)NCc3ccccc3)C2)c1C` (stereo not drawn), the inhibition is 0.73% (inactive).

In the case of `NC[C@H](Cc1ccccc1)NCCc1cc(C(F)(F)F)cc(C(F)(F)F)c1`, the inhibition is 8.13% (inactive).

For the molecule `Cc1nc(C(F)(F)F)ccc1C(=O)N1CCC1(C)C(=O)NS(=O)(=O)c1ccccc1` (stereo not drawn), the inhibition was 18.3% (inactive).

Turning to `O=C(NCCC1=CCCCC1)c1ccc(Cl)c([N+](=O)[O-])c1`, the inhibition is -91% (inactive).

Regarding `O=C(/C=C(O)/C=C/c1ccc(O)cc1)/C=C/c1ccc(O)cc1`, the inhibition is -18.9% (inactive).

Consider `COc1ccc(CN2CCn3ncc(C(=O)Nc4ccc(Cl)cc4Cl)c3C2=O)cc1`, for which the inhibition is 13.3% (inactive).

For the molecule `O=C(/C(=C/c1cccc(Cl)c1)c1nc2ccccc2[nH]1)c1ccccc1`, the inhibition was 92.8% (active).

For `CCN1CCC(O)(/C=C/c2ccc(C)cc2)C(C(=O)/C=C/c2ccc(C)cc2)C1` (stereo not drawn), the inhibition was 66.8% (active).

With `COC(=O)c1sccc1NC(=O)CSc1ccccc1NS(=O)(=O)c1cc(Cl)ccc1Cl`, the inhibition was 7.65% (inactive).

Consider `CC1CCc2sc3nc(N4CCN(CCO)CC4)n4ncnc4c3c2C1` (stereo not drawn), for which the inhibition was -149% (inactive).

In the case of `CCOC(=O)C(=Cc1ccccc1OC)C(=O)OCC`, the inhibition is 56.9% (active).

Take `O=C(CCS(=O)(=O)c1ccccc1)NC1CCCC1`: the inhibition is -146% (inactive).

On to `CC(C)[C@H](NC(=O)c1ccccc1F)C(=O)Nc1cccc(S(=O)(=O)N2CCOCC2)c1`, for which the inhibition was 6.68% (inactive).

Consider `O=C(O)C1C2C=CC(O2)C1C(=O)NCCc1cccc(Cl)c1` (stereo not drawn), for which the inhibition is -2.61% (inactive).

In the case of `Cc1c(Cl)cccc1NC(=O)CCC(=O)N/N=C/c1ccco1`, the inhibition is 6.46% (inactive).

Consider `CN1C(=O)[C@H]2[C@@H](/C=C/c3ccccc3)N3C(=O)CN(Cc4ccc(-c5ccccc5)cc4)C(=O)[C@@]3(C)[C@H]2C1=O`, for which the inhibition is -8.21% (inactive).

As to `CN(c1ccc2nc3ccccc3c(=O)n2n1)C1CCCCC1`, the inhibition is 78.2% (active).

Take `COc1ccc(-c2nc3c(s2)CCc2onc(-c4ccc(OC)cc4)c2-3)cc1`: the inhibition was -8.84% (inactive).

With `O=C(C1=C[C@H](c2coc3ccccc3c2=O)C[C@H](OCc2ccc(CO)cc2)O1)N1CCN(Cc2ccccc2)CC1`, the inhibition was 25% (inactive).

Regarding `COC(=O)c1c(NC(=O)CCCC(=O)O)sc2c1CCCCC2`, the inhibition is 50.8% (active).

`COC(=O)c1ccc(COc2ccc(/C=C/C(=O)c3ccc(OC)c(CSCC(=O)O)c3)cc2OC)cc1`: the inhibition is -5.92% (inactive).

For the molecule `Cc1cc(NC(=O)COc2ccccc2C#N)no1`, the inhibition was -198% (inactive).

Take `CCN1CCN(C(=O)c2cc3cc4ccc(OC)cc4nc3s2)CC1`: the inhibition was -78.9% (inactive).

For the molecule `O=C(Nc1ccc(OCC(=O)N2CCOCC2)cc1)c1cc(F)c(F)cc1Cl`, the inhibition is -39.3% (inactive).

Consider `CC1CCCCN1S(=O)(=O)CCNC(=O)c1ccccc1` (stereo not drawn), for which the inhibition was 2.54% (inactive).

Turning to `Cc1ccc(CC(=O)N(C)CC(=O)N(CC(C)C)c2c(N)n(CC(C)C)c(=O)[nH]c2=O)cc1C`, the inhibition was 10.3% (inactive).

For `Brc1ccc(CN2CC[C@H]3C=CCc4cccc(c43)C2)cc1`, the inhibition was 11.8% (inactive).

`Cc1ccc(Cl)c(OCC(=O)NN2CCN(C)CC2)c1`: the inhibition was 13.6% (inactive).

Consider `O=C(NCCc1c[nH]c2ccc(Cl)cc12)c1ccc([N+](=O)[O-])cc1`, for which the inhibition was -9.18% (inactive).

As to `Cc1ccc(-c2cn3cc(C)ccc3n2)cc1`, the inhibition is 71.3% (active).

Turning to `CCCNC(=O)c1ccccc1NC(=O)CSCc1ccc(OC)cc1`, the inhibition is 19% (inactive).

For `O=C(CSc1c2c(nc3ccc(Cl)cc13)CCCC2)NCc1ccco1`, the inhibition was 17.8% (inactive).

For `CC(=O)OCC1(O)CC23CCC4c5ccoc5CCC4(C)C2CCC1C3` (stereo not drawn), the inhibition is 7.41% (inactive).

`CCOc1ccc(CNC(=O)C2CCCN(c3nnc(C)c4c(C)n(-c5ccccc5)nc34)C2)cc1` (stereo not drawn): the inhibition is 40.7% (active).

In the case of `CC(Sc1nncn1C)C(=O)NCCC1=CCCCC1` (stereo not drawn), the inhibition was 1.01% (inactive).

As to `COCCNC(=O)c1ccccc1-c1nc(-c2ccccc2Cl)no1`, the inhibition is -82.5% (inactive).

For `CC1=CC(C)(C)Nc2ccc(OC(=O)CN3C(=O)C4CCCCC4C3=O)cc21` (stereo not drawn), the inhibition is 85.2% (active).

As for `COc1ccc(NC(=O)/C(Cl)=C(/Cl)S(=O)Cc2ccc(C)cc2)cn1` (stereo not drawn), the inhibition is 90.8% (active).

As to `O=C(/C=C/c1ccc(Cl)c([N+](=O)[O-])c1)c1ccc(O)cc1`, the inhibition is 79% (active).

In the case of `COc1cccc(C(NC(C)=O)c2nc(-c3cnc4ccccc4c3)cs2)c1` (stereo not drawn), the inhibition is -32.9% (inactive).

`N#C/C(=C/c1cccc([N+](=O)[O-])c1)c1nnc2n1CCCCC2`: the inhibition was 40.7% (active).

Turning to `COc1cc2c(C(=O)O)c(C)n(C)c2c2ccccc12`, the inhibition was -195% (inactive).

Consider `CCC(C)Cn1c(O)cc2nn(-c3nc4ccccc4s3)c(=O)c-2c1C` (stereo not drawn), for which the inhibition is 80.9% (active).

As to `CCOC(=O)c1sc(/N=C/C2=C(O)CC(C)(C)CC2=O)c(C(=O)OCC)c1C`, the inhibition was -268% (inactive).

Consider `CCOC(=O)c1c(C)nn(-c2ncccc2NC(=O)CCC(=O)O)c1C`, for which the inhibition was 11.8% (inactive).

As for `C#CCNc1nc(C(C)C)nc2c1nnn2Cc1ccccc1F`, the inhibition is 4.59% (inactive).

With `Cc1ccc2nc(-c3ccc(Br)cc3)cn2c1`, the inhibition was 40.6% (active).

`CCN(CC(=O)NC(C)C)C(=O)CCNC(=O)c1ccc(Cl)cc1`: the inhibition is 14.3% (inactive).

Regarding `O=C(Nc1ccc2c(c1)OCO2)C1CC(c2c(F)cccc2Cl)=NO1` (stereo not drawn), the inhibition is -228% (inactive).

Turning to `O=C1Nc2cc(C(=O)N3CCC(N4CCCCC4)CC3)ccc2S/C1=C\c1ccccc1`, the inhibition was -25.5% (inactive).

`CN(C)S(=O)(=O)c1ccc(Oc2ccc(S(=O)(=O)N(C)C)cc2)cc1`: the inhibition was 0.813% (inactive).

On to `COCCNC(=S)Nc1cc(S(=O)(=O)N2CCOCC2)ccc1N1CCCCC1`, for which the inhibition is 11.9% (inactive).

For `CC(=O)Nc1c(-c2ccc(C)cc2)nc2ccc(Cl)cn12`, the inhibition was 4.44% (inactive).

Turning to `O=c1oc2ccccc2cc1-c1cn(-c2ccccc2)c(=S)[nH]1`, the inhibition is 73.6% (active).

For `COc1cc(OC)c(NS(=O)(=O)c2cn(C)cn2)cc1Cl`, the inhibition was 6.21% (inactive).

Turning to `C=CCn1c(SCC(=O)NC(=O)Cc2ccccc2)nc2ccccc2c1=O`, the inhibition was 15.8% (inactive).

With `Cc1cc(C)cc(N(CC(=O)NCCSCc2ccco2)S(C)(=O)=O)c1`, the inhibition is 15.8% (inactive).

For the molecule `COc1ccc(Nc2ncnc3ccc(Br)cc23)c(OC)c1`, the inhibition was 75.3% (active).

In the case of `CCCc1nc2c([nH]1)C(c1cccnc1)C(C#N)=C(N)O2` (stereo not drawn), the inhibition was 20.2% (inactive).

Consider `Cc1cc(Cl)c(S(=O)(=O)N(C)C)cc1OCC(N)=O`, for which the inhibition was 7% (inactive).
